Assay results reported in PubChem BioAssay (Tox21).
Calls of active or inactive are those of the source. The call rests on the fitted dose curve; in most records, active means well fitted curve in the direction sought with a large enough effect in the repeat runs; inconclusive means weak or mixed curves; inactive means flat fitted curve, though single readings scatter.

experiment: qHTS assay to test for compound auto fluorescence at 590 nm (red) in HepG2 cells (AID 720674); conditions: HepG2 autofluorescence, red 540/590 nm, 1 h; series mostly up to 91.3 µM
From the text: U.S. Tox21 Program National Center for Advancing Translational Sciences [NCATS] NIH Chemical Genomics Center [NCGC] U.S. Environmental Protection Agency [EPA] National Institutes of Environmental Health Sciences [NIEHS] National Toxicology Program [NTP] U.S. Food and Drug Administration [FDA] Tox21 Assay Overview: Compound auto fluorescence often interferes with screening of the compound library against various biological targets and signaling pathways. Some of these compounds may have fluorophoric properties. Such properties may interfere with the assay outputs resulting in false positives and/or negatives. To decrease such complications and ensure the compound activities are relevant in terms of biological response, the Tox21 10K compound library was screened for auto fluorescence. From the fluorophores used as reporter signals in our screening assays, the auto fluorescence equivalencies of compounds against three fluorophores have been evaluated: Triamterene, Fluorescein and Rose Bengal sodium for blue, green and red fluorescence, respectively. The fluorescence intensities were measured using Excitation/Emission wavelengths at 405/460nm, 485/535nm and 540/590nm for blue, green and red labels, respectively. This assay includes the red fluorescence data.
Tox21 Assay Protocol Summary: 2,000 HepG2 cells in 5 uL of culture medium (MEM containing 10% FBS) per well were dispensed into black wall/clear bottom 1536-well plates using a Multidrop Combi Dispenser (ThermoFisher Scientific, Waltham, MA). The assay plates were incubated overnight at 37 C to allow cell attachment to the well bottom, followed by the transfer of 23 nL compound or DMSO vehicle by a pintool work station (Kalypsys , San Diego, CA). After the assay plates were incubated for 1 hr at 37 C and 5% CO2, fluorescence intensities in the assay plates were measured by an Envision (PerkinElmer, Shelton, CT) plate reader using three labels for measuring blue, green and red fluorescence at […] 460, 535 and 590 nm respectively.

Compound	outcome
O=c1nc(O)n(Cl)c(=O)n1Cl	inactive
CCC[N+]1(C)CCCC1	inactive
CCCC[N+]1(C)CCCCC1	inactive
C[N+](C)(C)Cc1ccccc1	inactive
Nc1ccc(-c2ccc(N)c(Cl)c2)cc1Cl	inactive
CCOP(=S)(OCC)Oc1ccc2c(C)c(Cl)c(=O)oc2c1	inactive
Cc1cc(-c2ccc(N)c(C)c2)ccc1N	inactive
Cc1cc(Cl)ccc1N	inactive
CCCCCCCCCCCCn1cc[n+](C)c1	inactive
CCCn1cc[n+](C)c1	inactive
Oc1ccccc1-c1ccccc1	inactive
O=C(O)CC(O)(CC(=O)O)C(=O)O	inactive
O=C(O)COc1ccc(Cl)cc1Cl	inactive
C1CCC(NC2CCCCC2)CC1	inactive
O=[N+]([O-])c1ccccc1O	inactive
CCCCCCCCCCCCCCCCn1cc[n+](C)c1	inactive
CCCCCCCCCCn1cc[n+](C)c1	inactive
CCCCCC[n+]1ccccc1	inactive
N#CS	inactive
O=P1(N(CCCl)CCCl)NCCCO1 (stereo not given)	inactive

Compound	outcome
O=c1[nH]c(=O)n(Cl)c(=O)n1Cl	inactive
CCn1cc[n+](C)c1C	inactive
CCCCCCCCCCCCCC[P+](CCCCCC)(CCCCCC)CCCCCC	inactive
OCCOc1ccccc1	inactive
Cc1cc(Cl)ccc1OCC(=O)O	inactive
COc1ccc(N)cc1	inactive
CCCC[n+]1cccc(C)c1	inactive
CCCC[n+]1ccc(C)cc1	inactive
CCCC[n+]1ccccc1	inactive
CCCCn1cc[n+](C)c1C	inactive
Nc1ccccc1	inactive
Oc1cccc2cccnc12	inactive
CC[N+](CC)(CC)CC	inactive
CC(=O)O	inactive
CCCCCCCCCCCCOS(=O)(=O)O	inactive
CCCCCCCCCCCC(=O)O	inactive
CCCC[N+]1(C)CCCC1	inactive
CCNc1nc(Cl)nc(NCC)n1	inactive
CCCCn1cc[n+](C)c1	inactive
O=[N+]([O-])O	inactive
